HSP90 refold inh = HSP90 inhibitors, primary screen, cell lysate, luminescence | AID 1789, 2009 | actives 0.91% (n = 290,000) | Rabbit reticulocyte lysate, luciferase refolding luminescence, 3 h | inhibition, % at 5.6 µM;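 active = inhibition above the screen-wide mean plus 3 SD, computed separately per campaign, cut at about 16% in these data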;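 also: inhibitors lower the luminescence because luciferase stays unfolded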
HSF1 activator = HSF-1 activators, primary screen, NIH3T3-HGL cells, MG132 stress, luminescence, single point. NIH3T3-HGL HSF-1 luciferase reporter, 8 h; 100% = twice DMSO control signal. activation, % at 9 µM. actives 1.7% (n = 300,000);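 active = mean replicate activation of at least 50% with a set share of replicates each reaching 50%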
GAA850 FXN act = FXN promoter activators, primary screen, cell-based, luciferase luminescence, HEK293 lucGAA850; HEK293 lucGAA850 FXN promoter luciferase reporter, 24 h; percent of 10 µM SAHA response; activation, % at 6 µM; actives 0.56% (n = 360,000); AID 540364, 2011;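 active = activation above the average of all compounds screened plus 3 SD, cutoff fixed separately per campaign, cut at about 7.5% in these data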
AHR act = AHR activators, primary screen, cell-based, luminescence, luciferase reporter, human; Aryl hydrocarbon receptor (Homo sapiens), P35869; AHR-responsive luciferase reporter cells; activation, % at 5 µM; actives 2.5% (n = 320,000); AID 2796, 2010; in the data active = activation above about 47%
Target sequence (P35869 whole entry, looked up): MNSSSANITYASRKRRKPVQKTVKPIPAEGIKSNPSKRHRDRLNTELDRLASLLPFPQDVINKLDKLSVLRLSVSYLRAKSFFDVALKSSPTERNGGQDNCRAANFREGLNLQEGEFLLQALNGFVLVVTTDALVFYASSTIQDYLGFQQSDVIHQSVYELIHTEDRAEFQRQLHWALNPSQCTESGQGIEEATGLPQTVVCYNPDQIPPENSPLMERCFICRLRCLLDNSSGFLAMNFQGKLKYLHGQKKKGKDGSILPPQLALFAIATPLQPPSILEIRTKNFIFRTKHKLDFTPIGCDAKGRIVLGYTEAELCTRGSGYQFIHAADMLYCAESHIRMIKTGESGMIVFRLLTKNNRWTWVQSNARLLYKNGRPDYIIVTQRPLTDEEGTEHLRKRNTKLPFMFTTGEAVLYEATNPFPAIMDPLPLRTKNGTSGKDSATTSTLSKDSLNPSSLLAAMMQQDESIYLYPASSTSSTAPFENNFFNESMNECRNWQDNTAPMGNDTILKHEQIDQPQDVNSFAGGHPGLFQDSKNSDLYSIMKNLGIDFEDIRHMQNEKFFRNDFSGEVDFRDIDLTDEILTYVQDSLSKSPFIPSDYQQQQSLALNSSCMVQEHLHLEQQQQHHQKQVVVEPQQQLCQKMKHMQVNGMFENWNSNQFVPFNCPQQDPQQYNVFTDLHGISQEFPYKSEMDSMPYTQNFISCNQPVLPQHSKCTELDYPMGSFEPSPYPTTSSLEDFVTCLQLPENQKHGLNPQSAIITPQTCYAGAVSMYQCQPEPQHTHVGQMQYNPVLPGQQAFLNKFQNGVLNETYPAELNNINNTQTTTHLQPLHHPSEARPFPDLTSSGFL
HSF1 inhib = HSF1 inhibitors in luciferase reporter cells, primary screen, cell-based, NIH3T3, luminescence; NIH3T3-HGL HSE-luciferase, MG132-induced, luminescence 8 h; stronger effect = lower value; activity change, negative = inhibition, % at 7.5 µM (by protocol); actives 0.77% (n = 300,000);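 active = more than half of replicate wells show activity change below -50%, luminescence cut by over half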;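 also: luciferase reports HSF-1 transcriptional activity via heat shock element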
DAX1 inh = DAX1 (NR0B1) inhibitors, primary screen, cell-based, HEK293, Gal4-DAX1, luciferase luminescence | HEK293 Gal4-DAX1 luciferase reporter | Nuclear receptor subfamily 0 group B member 1 (Homo sapiens), P51843 | actives 0.99% (n = 340,000) | inhibition, % at 6.75 µM;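 active = inhibition above the mean over all tested compounds plus 3 SD, cut at about 4.2% in these data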;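 also: inhibition shows as a rise in luminescence from relieved DAX1 repression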
A number is an active result; - = inactive; ? = inconclusive; . = no result given. Hits are enriched below; roughly 5.9% of the tested compounds scored in any of these assays.

SMILES	HSP90 refold inh	HSF1 activator	GAA850 FXN act	AHR act	HSF1 inhib	DAX1 inh
COc1ccc(N2CCN(CCC(O)c3ccc4ccccc4c3)CC2)cc1 (stereo unspecified)	-	-	-	-	-	-
CCOc1ccccc1N1C(=O)CC(Sc2n[nH]c(-c3ccccc3)n2)C1=O (stereo unspecified)	-	-	-	-	-	4.8
CCOc1cc(-c2nnc(-c3ccco3)o2)cc(OCC)c1OCC	-	-	-	-	-	-
O=C(O)c1ccc2c(c1)C(=O)N(CCC1=CCCCC1)C2=O	-	-	-	-	-	-
O=C(Nc1ccc([N+](=O)[O-])cc1)C1C(c2ccccc2)=C1c1ccccc1	-	178	-	-	-	-
CCCCN1CC(=O)N2[C@H]3c4ccc(OC)cc4OC[C@@H]3[C@H](c3ccccc3)[C@]2(C)C1=O	.	.	-	-	.	-
COC(=O)c1ccc(-c2nc(CN3CCN(C(=O)c4ccco4)CC3)c(C)o2)cc1	.	.	-	.	.	-
CC(C)CNC(=O)C1CCN(Cc2ccc(OCc3ccccc3)cc2)CC1	-	-	-	-	-60.6	-
CCc1nc2ccc(C(=O)NCCNC(C)=O)cn2c1N(CCC(C)C)CCN(C)C	.	.	-	.	.	.
CC(C)=NNc1ncnc2nc[nH]c12	.	.	-	.	.	6.3
Cc1ccccc1-c1cccc(CN2CCN(C)C(CCO)C2)c1 (stereo unspecified)	-	-	-	-	-	4.6
Cc1ccc2nc(-c3ccc4c(c3)OCCO4)cc(C(=O)O)c2c1	-	52.0	-	-	-	-
Cn1cccc1Cc1nnc(SCC(=O)N2CCc3ccccc32)n1CCc1ccccc1	21.6	-	-	-	-	-
CCOC(=O)c1cc2occc2n1CC(=O)N1CCCc2ccccc21	-	-	-	-	-66	-
CCCCn1c(N)c(N(CCOC)C(=O)c2cc3c(s2)CCC3)c(=O)[nH]c1=O	.	-	-	-	-	-
COc1cccc(NC(=O)c2cncs2)c1	-	-	-	-	-	-
O=C(NCc1ccccc1)N1CCC(Cc2ccccc2)CC1	-	-	-	-	-	-
COc1ccccc1Nc1ncnc2c1cnn2-c1cccc(C)c1	-	-	-	51	-	-
Nc1cccnc1Sc1cc(Cl)c(Cl)cc1Cl	-	-	-	59	-	-
CCC(CC)C(=O)Nc1nnc(-c2cccs2)s1	-	-	-	73	-	-
CCOc1ccc(S(=O)(=O)Nc2ccc(C(=O)N/N=C(\C)c3ccc(-n4ccnc4)cc3)cc2)cc1	-	-	-	54	-	-
Cc1ccc(-c2c[n+](CC(=O)Nc3ccccc3C)c3n2CCC3)cc1	-	.	-	-	.	4.3
Cc1cccc2c1[nH]c1nc(N/N=C\c3ccco3)nnc12	-	-	.	79.2	-	.
Cc1ccc(C(=O)NC(=S)NCC2CCCO2)cc1 (stereo unspecified)	-	89.3	-	-	-	-
Cc1ccc(C)n1-c1nccc(-c2cccs2)n1	-	-	-	-	-	-
SMILES	HSP90 refold inh	HSF1 activator	GAA850 FXN act	AHR act	HSF1 inhib	DAX1 inh
O=C(c1ccc2c(=O)n3c(nc2c1)CCCCC3)N1CCN(C(c2ccccc2)c2ccccc2)CC1	-	61.6	-	-	-	-
Cc1cc(Nc2cccc(Cl)c2)nc(-c2ccccc2O)n1	-	-	-	-	-70	-
NC(=S)N/N=C/c1ccc(-c2ccc(SC(F)F)cc2)o1	-	-	-	53	-	-
O=[N+]([O-])c1ccc(C2CN=C(Nc3ccccc3)S2)cc1 (stereo unspecified)	-	65	-	-	-	-
CC1(CCc2ccccc2)NC(=S)N(c2ccccc2)N1 (stereo unspecified)	-	-	-	-	-	-
O=C(Cc1ccc(Cl)cc1)Nc1ccc(N2CCN(C(=O)c3ccco3)CC2)cc1	-	80.2	-	-	-	-
O=C(Nc1nc2ccccc2[nH]1)c1cccs1	-	55.2	-	-	-	-
COc1ccccc1N(C(=O)CCl)c1cn(C(C)=O)c2ccccc12	-	-	-	-	-76	-
Cc1ccc(NC(=O)C(=O)Nc2ccc(C)cn2)nc1	-	-	-	-	-	-
Cc1cccc(Nc2ncccc2C(=O)O)c1C	-	-	-	-	-58	-
COc1cc(C(=O)NNC(=O)CNC(=O)C2CCCCC2)ccc1OC(C)C	.	.	-	-	.	-
CCOC(=O)c1cnc2c(-c3cccc(Br)c3)cnn2c1C	-	-	-	-	-	-
CCN(CC)c1ccc(S(=O)(=O)N2CCOCC2)cc1NC(=O)CN1C(=O)NC2(CCC(C)CC2)C1=O (stereo unspecified)	.	-	-	-	-	-
COc1ccc(NC(=O)CSc2nnnn2C2CCCCC2)cc1	-	-	-	-	-	-
CCCCN(C(=O)CCN1C(=O)C2CC=CCC2C1=O)c1c(N)n(CCCC)c(=O)[nH]c1=O (stereo unspecified)	.	.	-	.	.	4.3
Cc1ccc(Nc2cc(Cl)nc(N)n2)c([N+](=O)[O-])c1	.	.	-	.	.	-
CC1CN(C(=O)COC(=O)/C=C/c2ccccc2)CC(C)O1 (stereo unspecified)	.	.	-	.	.	-
Cc1ccc(C)c(NC(=O)CSc2nnc(CNC(=O)c3cccs3)o2)c1	-	-	-	-	-	-
O=C1CN(C(=O)c2ccc(Br)o2)C(c2ccc(F)cc2)c2cc(Cl)ccc2N1 (stereo unspecified)	-	55	-	-	-	-
C=C1C(=O)C=C2CN(C(=O)c3ccccc3)[C@@](Cc3ccc(F)cc3)(C(=O)OC)[C@@H]12	18	?	-	-	-	-
CCn1ncc(C(=O)Nc2ccc(F)cc2)c1C	.	-	-	60	-	-
CCCn1c(SCC(=O)NCC(=O)Nc2ccc(F)c(F)c2F)nc2ccccc2c1=O	.	.	-	-	.	-
CC(C)Cn1c(N)c(C(=O)COC(=O)c2ccc(O)cc2)c(=O)n(C)c1=O	-	-	-	-	-	-
CC(=O)Oc1ccccc1Cn1c(C)c(C(=O)NCc2cccc([N+](=O)[O-])c2)sc1=O	.	.	-	.	.	.

Screening results: PubChem BioAssay, several laboratories
